Keap1 Nrf2 FP: disrupts human Keap1 binding to Nrf2 peptide. Q14145. Keap1 Kelch-Nrf2 peptide fluorescence polarization, 1536-well. inhibition, % at 9.4 µM. 0.15% of 340,000 active. AID 504523; in the data active means inhibition above about 12%; inconclusive means no clear call, values can overlap the other calls; inactive means below about 7.3%;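 further: human Keap1 Kelch domain with fluorescein labeled Nrf2 9mer peptide probe; 0% = neutral control wells and 100% = peptide positive control; higher means more block of Keap1 binding to Nrf2 peptide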
Target sequence (Q14145 whole entry, looked up, the tested form may be a part): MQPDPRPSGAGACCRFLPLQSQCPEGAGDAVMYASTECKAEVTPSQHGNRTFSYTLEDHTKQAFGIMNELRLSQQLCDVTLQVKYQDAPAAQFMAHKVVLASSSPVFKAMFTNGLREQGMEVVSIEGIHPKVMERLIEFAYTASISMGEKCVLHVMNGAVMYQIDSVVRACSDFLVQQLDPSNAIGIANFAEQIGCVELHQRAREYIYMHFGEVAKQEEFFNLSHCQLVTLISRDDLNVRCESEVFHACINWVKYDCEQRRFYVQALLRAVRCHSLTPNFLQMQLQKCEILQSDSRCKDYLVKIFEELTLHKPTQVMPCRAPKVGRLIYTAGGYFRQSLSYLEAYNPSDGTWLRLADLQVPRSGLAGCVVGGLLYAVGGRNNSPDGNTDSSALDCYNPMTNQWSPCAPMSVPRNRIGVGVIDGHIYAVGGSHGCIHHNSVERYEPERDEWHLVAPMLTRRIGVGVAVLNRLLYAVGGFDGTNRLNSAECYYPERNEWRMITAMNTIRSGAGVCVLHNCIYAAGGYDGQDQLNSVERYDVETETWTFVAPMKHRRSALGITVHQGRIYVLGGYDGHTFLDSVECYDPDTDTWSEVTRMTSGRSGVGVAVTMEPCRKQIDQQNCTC
RTF Ca sens inh: cardiac RTF calcium desensitization; P19429+P45379; inhibition, % at 7.15 µM; IANBD-labeled cardiac RTF, Ca2+ fluorescence; 0.12% of 340,000 active;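 active means inhibition above the mean inhibition of all tested compounds plus 3 SD, cut at about 17% in these data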;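 further: assay run at fixed EC70 calcium of 1.6 mM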
C-LANA FP: inhibitors of KSHV LANA C-terminal domain DNA binding; MBP-C-LANA/FAM-LBS DNA binding, fluorescence polarization; inhibition, % at 9 µM; 0.078% of 340,000 active;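 active means highest replicate inhibition at or above 60% at 9 µM, even if other replicates fall short; inactive means all replicates below 60% inhibition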;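 further: 0% = neutral control wells and 100% = 4 µM acridine orange control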
RTF Ca sens act: increases calcium sensitivity of human cardiac regulated thin filaments. P19429+P45379. IANBD-labeled TnC RTF fluorescence at EC20 calcium; 0% EC20 calcium, 100% full calcium. activation, % at 7.2 µM. 0.24% of 340,000 active. AID 493008;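 active means activation above the mean over all tested compounds plus 3 SD, cut at about 30% in these data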;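 further: rise in fluorescence read as greater calcium sensitivity of cardiac thin filaments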
E coli Lon inh: inhibitors of E. coli Lon protease. P0A9M0. purified E. coli Lon protease, fluorescence polarization. inhibition, % at 7.94 µM. 0.42% of 360,000 active; in the data active means inhibition above about 13%, passing the limit was not always enough;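 further: 0% = enzyme with probe and DMSO and 100% = no enzyme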
The depositor's hits bear a star; i = inactive; u = inconclusive; x = no result given; + = active, no number. In the library only some 0.82% were active in any assay of this set; here they are far more common.

SMILES	Keap1 Nrf2 FP	RTF Ca sens inh	C-LANA FP	RTF Ca sens act	E coli Lon inh
N#C/C(=C/c1ccc(-c2ccccc2)o1)c1nc(-c2cccs2)cs1	-4	-43	3	93*	-356
O=CNc1cc(-c2ccoc2)cn2c(-c3ccc(F)cc3)cnc12	x	x	x	x	-34
CC1(C(=O)Nc2cccc3ccccc23)CCN1C(=O)Cc1ccccc1Cl (stereo unspecified)	x	x	x	x	3
CN1CCC(N(CCc2ccccc2)C(=O)CCC(=O)O)CC1	-3	-8	-4	35*	-9
CCN(CC)C1=CC2=CC(=C(C#N)C#N)CCC2CC1 (stereo unspecified)	-113	i	-3	+	i
Cc1ccc(C2C(C#N)=C(N)SC(N)=C2C#N)cc1	-66	-68	-5	41*	-404
COC(=O)C(Cc1ccccc1)NC(=O)C(CC(C)C)NC(=O)OC(C)(C)C (stereo unspecified)	4	7	1	0	6
COc1cc([N+](=O)[O-])ccc1N/C=C/C(=O)c1cccs1	1	-493	-10	287*	i
CC1([N+](=O)[O-])COC(c2cccc3ccccc23)OC1 (stereo unspecified)	x	x	x	x	6
COc1ccccc1-[n+]1c(C)cc(/C=C2\Sc3ccccc3N2C)cc1C	-10	-62	-16	48*	-204
CN(C)/C=N/c1cc(=O)[nH]c(=O)n1CC1CC1	-4	-1	0	8	-3
CCCOc1cc(N(CC)CC)ccc1/C=C(/C#N)c1nc2ccc(C)cc2[nH]1	-6	-189	0	61*	i
CN(C)c1ccc(/C=C(\C#N)C(=O)c2ccccc2)cc1	-11	-106	6	80*	i
COc1ccc(O)c(C(=O)c2cnn(-c3ccc(Cl)cc3)c2)c1	2	1	-2	-4	-9
CCCCN1C(=O)/C(=C/C=C2\SCCN2C)SC1=S	-186	-205	-14	115*	i
N#C/C(=C\c1coc2ccc(O)cc2c1=O)C(=O)Nc1nc2ccccc2s1	-111	i	-1	313*	-409
CCN1C(=O)/C(=C/C=C2/CCCN2C)OC1=S	-17	-38	-2	32*	-154
Clc1ccc(-c2nnc3sc(-c4ccc(Br)o4)nn23)c(Cl)c1	-1	-1	2	1	1
COc1ccc(C(=O)OCC(=O)Nc2ccc(F)cc2F)cc1OC	-1	-10	1	-8	-12
CC(C)NC(=O)/C(C#N)=C/c1ccc(N(C)C)o1	-86	-75	-34	73*	i
Cc1ccc(N=Cc2cccc(O)c2O)c(C)c1	2	-2	1	-11	9
CCn1c(O)c(/C=N/N=C/c2ccccc2)c2ccc(C3=NNC(=O)CC3)cc21	2	-122	7	36*	-79
O=C(NCc1ccc(F)cc1)c1cccc2c1C(=O)c1ccc(N3CCC(N4CCCCC4)CC3)cc1S2(=O)=O	x	x	x	x	-41
CCOC(=O)C(CCCCCCC(NC(C)=O)(C(=O)OCC)C(=O)OCC)(NC(C)=O)C(=O)OCC	-3	0	0	83*	7
COc1ccc(N=C2S/C(=C\c3ccc(N4CCOCC4)o3)C(=O)N2CCc2c[nH]c3ccccc23)cc1	-5	-28	1	32*	-32
SMILES	Keap1 Nrf2 FP	RTF Ca sens inh	C-LANA FP	RTF Ca sens act	E coli Lon inh
O=C(CSc1nc2[nH]ncc2c(=O)[nH]1)Nc1cc(C(F)(F)F)ccc1Cl	x	x	x	x	-24
Cn1c(CNc2ccc(Cl)cc2)nc2ccccc21	2	-2	0	-1	-5
COc1ccc(C2C(C(C)=O)=C(C)N=c3s/c(=C\c4cc(C)n(C)c4C)c(=O)n32)c(OC)c1 (stereo unspecified)	-17	-120	2	110*	i
CC(OC(=O)c1cc2ccccc2cc1O)C(=O)Nc1ccc(S(N)(=O)=O)cc1 (stereo unspecified)	2	-8	0	5	-9
O=C(NC1CCCCC1)c1cccc2c1C(=O)c1ccc(N3CCCC3)cc1S2(=O)=O	2	-10	1	24	-30
Cc1ccc(NC(=O)O/N=C/c2ccc(F)cc2)cc1	-3	-6	1	37*	-7
CC(C)(CO)NCC#Cc1ccccc1	1	-4	0	34*	-3
Oc1ccc(C[C@H]2CN([C@@H](Cc3cccc(O)c3)CN3CCC[C@@H]3CN3C(=S)NC[C@@H]3Cc3ccccc3)C(=S)N2CC2CCCCC2)cc1	x	x	x	x	10
CN(C)c1ccc(/C=C/C(=O)c2ccc(O)cc2)cc1	-97	-119	-20	72*	i
O=[N+]([O-])c1ccc(-c2ccc(C=Nc3cccc4ccccc34)o2)cc1	3	-7	-2	-1	-2
O=C1c2cccc3c(N4CCCCC4)ccc(c23)C(=O)N1c1ccc(O)cc1	u	-194	12	115*	-53
CC1(C(=O)Nc2ccc(Cl)cc2)Cc2c(-c3cccc(C(F)(F)F)c3)ccnc2O1 (stereo unspecified)	x	x	x	x	1
Cc1ccc(S(=O)(=O)c2cc(Nc3ccccc3)ccc2O)cc1	0	-2	-1	-7	11
CC(=O)Oc1ccc(N2C(=O)C3C(C2=O)C(C(=O)c2ccc(Cl)cc2)N2CCCC32)cc1 (stereo unspecified)	-8	-39	9	45*	6
Cc1nc2ccc(Cl)cc2nc(C)/c1=N\O	-21	3	13	34*	-6
Cc1ccccc1OCC(=O)OCC(=O)NCc1ccccc1	0	7	0	-4	-8
O=c1[nH]nc(CNc2ccc(C(F)(F)F)cc2)c2ccccc12	4	-5	1	-1	1
CCSC1=N/C(=C\C=C2/Oc3ccccc3N2CC)C(=O)S1	-4	-46	-3	39*	-260
O=c1c(/C=N/Nc2ccccc2)c(Sc2nnnn2-c2ccccc2)nc2ccccn12	0	-60	2	32*	-130
CCCCCCN1C[C@@H](n2cc(-c3ccc(F)cc3)nn2)[C@H](O)C[C@@H]1c1ccc(Cl)cc1	x	x	x	x	-5
N#CC1=C(N)OC2=C(CC/C2=C\c2ccccc2)C1c1ccccc1 (stereo unspecified)	-9	-221	1	127*	-222
CCN(CC)c1ccc(C(=O)O)cc1	-4	10	1	1	1
CC1CCCC(=NNc2ccc3ccccc3n2)C1 (stereo unspecified)	0	-4	-2	-7	-19
COc1ccc(C2CC(=O)C(C=NCC(C)C)=C(O)C2)cc1 (stereo unspecified)	1	-13	0	-6	-15
COc1cccc(C(C)(O)c2nc(-c3ccc4c(c3)OCO4)cs2)c1 (stereo unspecified)	x	x	x	x	-4
CC(=O)OC[C@@H]1CN(Cc2ccccc2)C[C@H](n2cnc3c(N4CCN(c5ccccc5)CC4)ncnc32)O1	x	x	x	x	1

Compound activity as filed in PubChem BioAssay.
